Values without a mark were called inactive. Entries that show only a call come without a potency. The source made the active and inactive calls. Calls follow the shape of the dose curve; as a rule, active = well fitted inhibition curve with a large enough effect; inconclusive = small, poorly fitted or top-dose-only effect; inactive = flat fitted curve, though single readings scatter.
Potency is read from the fitted curve at half-maximal effect.

For this assay, the target named is Luciferin 4-monooxygenase (Photinus pyralis) (UniProt P08659). Nature of the assay: Primary firefly luciferase (FLuc) qHTS assay for identification of artifact compounds. (AID 1845220). Also: nearly all actives have a fitted effect of over 60% in size. As to conditions: purified firefly luciferase, luminescence, 5 min; series mostly up to 54.1 µM. From the text:
PI: Alexander Tropsha Ph.D.
UNC Eshelman School of Pharmacy
University of North Carolina, Chapel Hill, North Carolina
Hits from high-throughput screening (HTS) of chemical libraries are often false positives due to their interference with the assay detection technology. In response to this problem, we generated the largest publicly available library of chemical liabilities and developed a free webtool to predict HTS artifacts, both of which are described herein. More specifically, we generated, curated, and integrated HTS datasets for thiol reactivity, redox activity, and luciferase (firefly and nano) activity. Using these curated datasets, we developed and validated several Quantitative Structure-Interference Relationship (QSIR) models to predict nuisance behavior. […] These models were employed for virtual profiling of the National Center for Advancing Translational Science's (NCATS) in-house library, and 256 compounds for each assay were selected for the experimental validation of nuisance behavior. The BA for these external predictions ranged from 58 to 78% for compounds within the applicability domains of the models. […] The models developed in this study, along with aggregation models previously developed by our group (SCAM Detective) were implemented in "Liability Predictor," an online tool which may be used as part of chemical library design or for triaging HTS hits. Both the models and the curated datasets are publicly available at https://liability.mml.unc.edu/.
SEQUENCE No. (e.g., 1, 2, 3, etc.); […] (e.g., Cells, Incubation, Reagent, etc.); VALUE; DESCRIPTION.
1; Reagent; 3 uL; Luciferase substrate mixture.
2; Compounds and control; 16 nL; Kalypsis pin tool (Wako USA) equipped with a 1536-well pin head.
4; Reagent; 1 uL; Luciferase enzyme.
6; Detection; Luminescence, ViewLux microplate reader.
NOTES (numbers refer to Sequence numbers above)
1. 3 uL of luciferase substrate mixture containing D-luciferin and ATP (final concentrations of 10 uM and 10 uM, respectively) in assay buffer (10 mM Mg-acetate, 0.01% Tween-20, 0.05% bovine serum albumin, 50 mM Tris acetate, pH 7.6) was dispensed into all wells of a 1536-well assay plate (solid-bottom white plate; Greiner Bio One, Monroe, NC).
2. A Wako Pin-tool (Wako Automation, Richmond, VA) was used to transfer 16 nL of compounds (consisting of 7-plates in qHTS format, final concentration range 18.3 nM to 114 uM) or control PTC124 (final concentration range 1.22 nM to 40 uM).
3. 15 min. incubation at room temperature protected from light.
4. 1 uL of luciferase enzyme (final concentration 10 nM, Photinus pyralis luciferase) or buffer was dispensed for a final assay volume of 4 uL.
5. Plates were centrifuged (121xg, 15 seconds) and incubated for 5 minutes.
6. Samples were read for luminescence on a ViewLux CCD imager (PerkinElmer). Data were normalized to no-enzyme (0% activity) and no-inhibitor (DMSO; 100%) controls and the resulting percent inhibition data were fitted to a 4-parameter Hill equation using NCATS in-house software.
For `CC(C)c1nc(CN(C)C(=O)N[C@H](C(=O)N[C@@H](Cc2ccccc2)C[C@H](O)[C@H](Cc2ccccc2)NC(=O)OCc2cncs2)C(C)C)cs1`, the Potency entry is “inactive”.
As for `Cc1cc2c(s1)Nc1ccccc1N=C2N1CCN(C)CC1`, the Potency entry is “inactive”.
On the same count and under the same terms, to `Clc1ccc(C(Cn2ccnc2)OCc2c(Cl)cccc2Cl)c(Cl)c1` (stereo unspecified) belongs “inactive”; to `CN(C)CCCC1(c2ccc(F)cc2)OCc2cc(C#N)ccc21` (stereo unspecified), “inactive”.
On the same count and under the same terms, to `Cc1nc(Nc2ncc(C(=O)Nc3c(C)cccc3Cl)s2)cc(N2CCN(CCO)CC2)n1` belongs “inactive”.
Same read-out and setting: to `CC(C)C[C@H](NC(=O)[C@H](Cc1ccccc1)NC(=O)c1cnccn1)B(O)O` belongs “inactive”; to `Cc1ccc(NC(=O)c2ccc(CN3CCN(C)CC3)cc2)cc1Nc1nccc(-c2cccnc2)n1`, 19 µM (active).
Turning to `COCCCOc1ccnc(CS(=O)c2nc3ccccc3[nH]2)c1C` (stereo unspecified), the Potency result was “inactive”.
For the compound `C=C(c1ccc(C(=O)O)cc1)c1cc2c(cc1C)C(C)(C)CCC2(C)C`, the Potency entry was “inactive”.
With `COc1ccccc1N1CCN(CCN(C(=O)C2CCCCC2)c2ccccn2)CC1`, the Potency result was “inactive”.
As to `CC(=O)O[C@H]1C(=O)[C@@]2(C)C([C@H](OC(=O)c3ccccc3)[C@]3(O)C[C@H](OC(=O)[C@H](O)[C@@H](NC(=O)c4ccccc4)c4ccccc4)C(C)=C1C3(C)C)[C@]1(OC(C)=O)CO[C@@H]1C[C@@H]2O` (stereo partly specified), the Potency entry is “inactive”.
Consider `O=C(NOCC1CC1)c1ccc(F)c(F)c1Nc1ccc(I)cc1Cl`, for which the Potency result is “inactive”.
Same read-out and setting: the same measure for `N[C@@H](Cc1cc(I)c(Oc2cc(I)c(O)c(I)c2)c(I)c1)C(=O)O`: “inactive”; for `COc1c(O)cc2c(c1O)[C@@H]1O[C@H](CO)[C@@H](O)[C@H](O)[C@H]1OC2=O`: “inactive”.
On to `CC(=O)NC[C@H]1CN(c2ccc(N3CCOCC3)c(F)c2)C(=O)O1`, for which the Potency entry was “inactive”.
With `O=C(OC1C[C@H]2CC[C@@H](C1)[N+]21CCCC1)C(O)(c1ccccc1)c1ccccc1` (stereo partly specified), the Potency entry is “inactive”.
Still for that read-out and setting: to `c1cnc2cc3c(cc2n1)C1CNCC3C1` belongs “inactive”; to `COc1cc2c(N3CCN(C(=O)Nc4ccc(OC(C)C)cc4)CC3)ncnc2cc1OCCCN1CCCCC1`, “inactive”.
The same measure, in the same setting: to `CCC1=C(C)CN(C(=O)NCCc2ccc(S(=O)(=O)NC(=O)NC3CCC(C)CC3)cc2)C1=O` (stereo unspecified) belongs “inactive”.
The same measure, in the same setting: to `CCC(C)(Oc1ccc(C2(c3ccc(OC(C)(CC)C(=O)O)cc3)CCCCC2)cc1)C(=O)O` (stereo unspecified) belongs “inactive”; to `CN(C)C(=O)[C@H](O)[C@H](Cc1ccccc1)NC(=O)c1cc2cc(Cl)ccc2[nH]1`, “inactive”; to `Cc1nccn1CC1CCc2c(c3ccccc3n2C)C1=O` (stereo unspecified), “inactive”.
In the case of `COc1ccc(C2(C#N)CCC(C(=O)O)CC2)cc1OC1CCCC1` (stereo unspecified), the Potency result was “inactive”.
As for `COc1cc(Nc2c(C#N)cnc3cc(OCCCN4CCN(C)CC4)c(OC)cc23)c(Cl)cc1Cl`, the Potency result is “inactive”.
The same measure, in the same setting: to `COc1ccc2cc([C@H](C)C(=O)O)ccc2c1` belongs “inactive”; to `O=C(O)c1cccc(-c2noc(-c3ccccc3F)n2)c1`, 0.0067 µM (active).
For the compound `CCN(CCO)CCCC(C)Nc1ccnc2cc(Cl)ccc12` (stereo unspecified), the activity change, negative = inhibition was -0.741% [at 6.45 µM].
On to `OC(CN1CCN(c2cccc(Cl)c2)CC1)C(c1ccccc1)c1ccccc1` (stereo unspecified), for which the Potency result was “inactive”.
In the case of `Cc1ccc(Nc2nccc(N(C)c3ccc4c(C)n(C)nc4c3)n2)cc1S(N)(=O)=O`, the Potency result is “inactive”.
Consider `CCCS(=O)c1ccc2nc(NC(=O)OC)[nH]c2c1` (stereo unspecified), for which the Potency result is “inactive”.
For the compound `CN(c1nccc(=O)[nH]1)C1CCN(c2nc3ccccc3n2Cc2ccc(F)cc2)CC1`, the Potency result is “inactive”.

The record behind these values is PubChem BioAssay (NCATS).
